An excerpt weighted towards active compounds, which were near 7.1% of everything screened.
MCF10A rerep: A quantitative high throughput screen for small molecules that induce DNA re-replication in MCF 10a normal breast cells; MCF 10A DNA re-replication, Hoechst nuclear intensity, 48 h; Potency, µM (series often up to 46.1 µM), usual class: activators; hit rate 2.9% among 350,000; AID 624296, 2012; further: nearly all actives have a fitted effect of over 50% in size
PINK1 modulator: A Quantitative High throughput Screen to Identify Chemical Modulators of PINK1 Expression. PINK1 immunofluorescence, high-content cytometry, 24 h. Potency, µM (titrated, usually from 76.6 µM), actives largely listed as activators. hit rate 0.2% among 410,000. AID 624263, 2012; active means well fitted activation curve with a large enough effect; inconclusive means small, poorly fitted or top-dose-only effect; cell line not stated here; further: nearly all actives have a fitted effect of over 65% in size
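Fluorescence from anti-PINK1 antibody, together with nuclear and cell stains, was scanned on a laser-scanning cytometer. Before staining, stable-line cells were incubated 24 hours with compounds at 5 concentrations; primary antibody 12 h at 10 degrees C.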
S2 tox: Viability Counterscreen for Primary qHTS for Inhibitors of ATXN expression | Potency, µM (series often up to 56.7 µM), actives largely listed as cytotoxic | S2 cells (HEK-293 line with an ATXN2-luciferase reporter) viability, CellTiter-Fluor protease fluorescence, 24 h | hit rate 0.49% among 400,000; further: nearly all actives have a fitted effect of over 40% in size
SW480 rereplic: A quantitative high throughput screen for small molecules that induce DNA re-replication in SW480 colon adenocarcinoma cells; SW480 DNA re-replication, Hoechst DNA content imaging, 48 h; Potency, µM (series often up to 46.1 µM), actives largely listed as activators; hit rate 1.8% among 340,000; AID 624297, 2012; further: nearly all actives have a fitted effect of over 55% in size
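Treated cells incubate 48 hr (37 C, 5% CO2), are stained 40 min with Hoechst, and nuclear fluorescence is enumerated; a rise in nuclei with high DNA signal marks re-replication.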
IL-1B inflam inh: qHTS for Inhibitors of Inflammasome Signaling: IL-1-beta AlphaLISA Primary Screen; hit rate 4.7% among 360,000; AID 743279, 2014; activity change, % at 57.5 µM; THP-1 LPS/ATP IL-1B secretion, AlphaLISA, 16 h; stronger effect = lower value; in the data active means activity change below about -50%; inconclusive means mostly about -30% to -49%
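Secreted IL-1B measured by AlphaLISA bead assay after 16 h compound exposure of THP-1 cells; compounds (final up to 57.5 uM) added 1 h before LPS (250 ng/mL) and ATP (1.25 mM) stimulation; lower signal means less secretion.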
ATXN2 expr inh: Primary qHTS for Inhibitors of ATXN expression; HEK-293 ATXN2-luciferase reporter, luminescence, 24 h; Potency, µM (titrated, usually from 57 µM), most hits filed as inhibitors; hit rate 0.72% among 360,000; further: nearly all actives have a fitted effect of over 55% in size
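ATXN2-luciferase reporter cells (luciferase flanked by upstream and downstream ATXN2 gene portions) were treated 24 h at 37 °C with compounds at up to 57 uM. SteadyGlo luminescence gave expression; GF-AFC fluorescence gave viability.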
Large screens that a line does not name were inactive. Unless noted, the call rests on the fitted dose curve; in most records, active means well fitted curve in the direction sought with a large enough effect; inconclusive means small, poorly fitted or top-dose-only effect, or another doubt; inactive means no such curve, though single readings can be large; an effect the other way counts as inactive or inconclusive.

CCc1nc2c(OCC3CCCCC3)cccn2c1N(C)C(=O)c1ccc(C)cc1	S2 tox 28µM (no result: MCF10A rerep, SW480 rereplic)
COC(=O)[C@@H]1CCCN1C(=O)c1c(OC)cc(=O)n2c1CCN(Cc1ccc3nsnc3c1)CC2	none (no result: MCF10A rerep, SW480 rereplic, IL-1B inflam inh, ATXN2 expr inh)
O=C(NOCC(O)CO)c1cc(Br)c(F)c(F)c1Nc1ccc(I)cc1F (configuration not stated)	none (no result: MCF10A rerep, PINK1 modulator, S2 tox, SW480 rereplic, IL-1B inflam inh)
Cc1ccccc1NC(=S)N/N=C/C(C)c1ccccc1 (configuration not stated)	none
Sc1oc(-c2ccccc2)cc1C=Nc1ccccc1	MCF10A rerep inconclusive, S2 tox inconclusive, SW480 rereplic 13µM
O=C(NNC(=O)c1ccccc1OCc1ccc(F)cc1)c1ccccc1O	S2 tox inconclusive, SW480 rereplic 3.3µM, ATXN2 expr inh 16µM
N#CC1=C(N)Oc2n[nH]c(-c3cccs3)c2C1C1CCCCC1 (configuration not stated)	MCF10A rerep inconclusive, IL-1B inflam inh -98
COc1cc(CN(C(=O)COc2ccc(Br)cc2)c2ccccn2)cc(OC)c1OC	none (no result: MCF10A rerep, SW480 rereplic, IL-1B inflam inh)
COc1ccc(Cl)cc1NC(=O)CN(C)C(=O)c1cn2ccccc2n1	MCF10A rerep inconclusive, SW480 rereplic 13µM (no result: ATXN2 expr inh)
Cc1nc(N2CCN(Cc3ccc4c(c3)OCO4)CC2)c2cc(-c3ccccc3)sc2n1	SW480 rereplic inconclusive, IL-1B inflam inh -62
COc1ccc(-c2nc3sc(CCNC(=O)c4ccc(C(C)(C)C)cc4)c(C)n3n2)cc1	none (no result: MCF10A rerep, SW480 rereplic, IL-1B inflam inh)
CCOC(=O)C1(Cc2ccc(Cl)cc2)CCN(CCCn2cccn2)CC1	IL-1B inflam inh -58
COc1ccc2cc3cc(C(=O)NCCN4CCN(Cc5ccccc5)CC4)oc3nc2c1	IL-1B inflam inh -67.4
O=C1OC(C(=O)O)Cc2ccccc21 (configuration not stated)	MCF10A rerep 18µM, SW480 rereplic inconclusive
CCOC(=O)N1CCN(S(=O)(=O)c2ccc(OC)c(Cl)c2)CC1	none
FC(F)Oc1ccc(NC(=S)NCc2ccccc2)cc1	none
CC(=O)NC(=C(Cl)Cl)S(=O)(=O)c1ccccc1	MCF10A rerep 13µM, SW480 rereplic 11.6µM, IL-1B inflam inh -100.1, ATXN2 expr inh inconclusive
CCN(CC)C(=O)CSc1nc2c(sc(=S)n2-c2ccccc2)c(=O)[nH]1	MCF10A rerep 0.65µM
CC(NC(=O)CN1C(=O)NC2(CCCCCCC2)C1=O)c1ccccc1 (configuration not stated)	none
COc1ccccc1CNC(=O)c1c[nH]c2ccc(S(=O)(=O)Nc3cc(C)cc(C)c3)cc2c1=O	S2 tox inconclusive (no result: MCF10A rerep, SW480 rereplic, IL-1B inflam inh)
CCc1ccc(C(C)NC(=S)NCc2ccc(F)cc2)cc1 (configuration not stated)	MCF10A rerep 25.9µM, PINK1 modulator inconclusive, SW480 rereplic inconclusive, IL-1B inflam inh inconclusive
Oc1c(C2=NCCNC(C(F)(F)F)=C2)ccc2ccccc12	IL-1B inflam inh -109
CCn1nc(C)c(C(=O)Nc2cc(Oc3ccc(Cl)cc3)cc([N+](=O)[O-])c2)c1C	MCF10A rerep 8.2µM, PINK1 modulator 10µM, SW480 rereplic inconclusive
COCC(=O)Nc1c(C(=O)Nc2ccc3c(c2)OCO3)oc2ccccc12	MCF10A rerep inconclusive, SW480 rereplic inconclusive
COc1ccc2c(c1)c[n+](C)c1c3cc(OC)c(OC)cc3ccc21	S2 tox inconclusive, IL-1B inflam inh inconclusive, ATXN2 expr inh 18µM (no result: MCF10A rerep, SW480 rereplic)
CCCCCCCCCCCCCCCC[N+](C)(C)Cc1ccc(F)cc1	MCF10A rerep 14.6µM, SW480 rereplic inconclusive, IL-1B inflam inh -73.9, ATXN2 expr inh inconclusive
COc1ccccc1C1Nc2c(sc3nc(C)cc(C)c23)C(=O)N1c1ccccc1 (configuration not stated)	none (no result: MCF10A rerep, S2 tox, SW480 rereplic, IL-1B inflam inh, ATXN2 expr inh)
COC(=O)C(Cc1c[nH]c2ccccc12)NC(=O)c1cc(-c2ccc(OC)c(OC)c2)oc1C (configuration not stated)	MCF10A rerep inconclusive, IL-1B inflam inh -64.3
CO[C@H]1[C@H](NC(=O)C(C)C)c2ccccc2C12CCN(Cc1c(C)nn(C)c1Cl)CC2	none (no result: MCF10A rerep, SW480 rereplic, IL-1B inflam inh, ATXN2 expr inh)
CCOc1ccc(CN(C)C(=O)CN2C(=O)NC(c3ccccc3)(c3ccccc3)C2=O)cc1	S2 tox inconclusive, IL-1B inflam inh -59 (no result: ATXN2 expr inh)
Cc1cccc(C=CC(=O)c2ccccc2)c1	MCF10A rerep inconclusive, SW480 rereplic inconclusive
O=[N+]([O-])c1cc(S(=O)(=O)C(F)(F)F)ccc1N1CCN(c2ccccc2)CC1	IL-1B inflam inh inconclusive
O=C1ON=C(c2ccccc2)/C1=C/c1ccc(O)cc1	S2 tox inconclusive, IL-1B inflam inh -99 (no result: ATXN2 expr inh)
Cc1cc(/N=C/C=C2\N(C)c3ccccc3C2(C)C)n(CCC#N)n1	IL-1B inflam inh -90, ATXN2 expr inh inconclusive (no result: S2 tox)
C=CCNC(=S)NNC(=O)c1ccc([N+](=O)[O-])cc1	none
O=C(Nc1ccc(N=Nc2ccccc2)c(NC(=O)C2CCCO2)c1)C1CCCO1 (configuration not stated)	MCF10A rerep inconclusive, IL-1B inflam inh -83
Cn1c(COc2ccccc2)nnc1SCC(=O)c1cccc([N+](=O)[O-])c1	none
O=C(Cc1ccc(N2CCNC2=O)cc1)N1CCCC(Nc2ccc(F)c(F)c2)C1 (configuration not stated)	MCF10A rerep inconclusive, SW480 rereplic 5.8µM
COC(=O)C1=CN(CC2CCCO2)C=C(C(=O)OC)C1c1ccsc1 (configuration not stated)	none
Cc1cccc(CS(=O)(=O)c2ncc(Cl)c(C(=O)NCc3ccccc3)n2)c1	MCF10A rerep 13µM, SW480 rereplic inconclusive, IL-1B inflam inh -97 (no result: S2 tox, ATXN2 expr inh)
CN(C)CC/C=C1\c2ccc(F)cc2Sc2cc(F)c(Cl)cc21	MCF10A rerep inconclusive, S2 tox inconclusive, SW480 rereplic inconclusive, IL-1B inflam inh -61 (no result: ATXN2 expr inh)
CCOC(=O)c1c(S(=O)(=O)N2CCC(C(=O)Nc3ncccc3C)CC2)c(C)n(C)c1C	none (no result: MCF10A rerep, SW480 rereplic, IL-1B inflam inh)
C[C@H](CCC(=O)O)[C@H]1CC[C@H]2[C@@H]3[C@H](O)C[C@@H]4C[C@H](O)CC[C@]4(C)[C@@H]3CC[C@]12C	none (no result: MCF10A rerep, PINK1 modulator, S2 tox, SW480 rereplic, IL-1B inflam inh)
CCC1(C2CCN(C(=O)c3cc4ccccc4o3)CC2)NC(=O)N(CCc2scnc2C)C1=O (configuration not stated)	none (no result: MCF10A rerep, SW480 rereplic, IL-1B inflam inh, ATXN2 expr inh)
CN(C)S(=O)(=O)c1ccc2nc(NC(=O)c3cccnc3)sc2c1	none
CCOC(=O)c1nn(-c2ccc(OCC)cc2)c2nc(CC(C)C)c(C#N)c(=O)n12	none
O=C1CCCN1CCC(=O)N1CCCC(Nc2ccc(F)c(F)c2)C1 (configuration not stated)	none

High-throughput results as filed in PubChem.
